Assay outcomes: PubChem, National Center for Advancing Translational Sciences (NCATS)
BAZ2B inh: qHTS Assay for Inhibitors of BAZ2B | hit rate 4.4% among 360,000 | AID 504333, 2011 | Bromodomain adjacent to zinc finger domain protein 2B (Homo sapiens), Q9UIF8 | Potency, µM (titrated, usually from 114 µM), hits mostly inhibitors | AlphaScreen BAZ2B-H3K14Ac peptide displacement; note: nearly all actives have a fitted effect of over 60% in size
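Protein-peptide AlphaScreen: BAZ2B 50 nM, b-H3K14Ac 50 nM, 1x PBS pH 7.4 + 0.01% Tween-20. Preincubation 30 min RT; cpd 30 min RT (top 110 uM); beads 20 min RT, light-protected.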
Sfp inh: qHTS Assay for Inhibitors of Bacillus subtilis Sfp phosphopantetheinyl transferase (PPTase) | 4'-phosphopantetheinyl transferase ffp (Bacillus subtilis), Q9F4F7 | Biochemical Sfp PPTase activity, qHTS | Potency, µM, usual class: inhibitors | hit rate 3.5% among 310,000 | AID 1490, 2009;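 note: the enzyme is Sfp with the accession as filed and its product quenches rhodamine fluorescence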
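Buffer: 50 mM Hepes-Na pH 7.6, 10 mM MgCl2, 0.01% Nonidet P-40, 0.01% BSA. Enzyme 15 nM, pre-exposed to compound 15 min; substrates then added and fluorescence change tracked over 30 min.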
JMJD2A Tudor: qHTS Assay for Inhibitors of JMJD2A-Tudor Domain. Lysine-specific demethylase 4A (Homo sapiens), O75164. AlphaScreen JMJD2A-Tudor / H3K4me3 peptide binding. Potency, µM (highest dose often 114 µM), hits mostly inhibitors. hit rate 4.4% among 390,000. AID 504339, 2011; note: nearly all actives have a fitted effect of over 50% in size
HP1b binding inh: HTS for Inhibitors of HP1-beta Chromodomain Interactions with Methylated Histone Tails | AlphaScreen HP1-beta / biotin-H3K9me3 peptide binding | Potency, µM (highest dose often 114 µM), most hits filed as inhibitors | AID 540317, 2011 | hit rate 0.56% among 390,000; note: nearly all actives have a fitted effect of over 70% in size
Target sequence (P83916 whole entry, looked up): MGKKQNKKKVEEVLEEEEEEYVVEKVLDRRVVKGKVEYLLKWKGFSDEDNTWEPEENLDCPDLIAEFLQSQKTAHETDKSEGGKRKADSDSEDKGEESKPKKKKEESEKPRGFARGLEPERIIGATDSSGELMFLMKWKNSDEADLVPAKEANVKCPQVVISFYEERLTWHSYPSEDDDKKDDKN
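HP1-beta protein (50 nM final) preincubated 30 min at room temperature with biotinylated H3(1-18)K9me3 peptide (50 nM) in PBS pH 7.4, 0.01% Tween-20, then compound added for 30 min. AlphaScreen streptavidin donor/nickel chelate acceptor beads (10 ug/mL final), 30 min dark, luminescence read.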
PLK1 PBD block: qHTS for Inhibitors of PLK1-PDB (polo-like kinase 1 - polo-box domain): Primary Screen; Plk1 PBD binding of FITC phosphopeptide, fluorescence polarization; Potency, µM, hits mostly inhibitors; hit rate 2.8% among 360,000; AID 720504, 2013; note: series mostly up to about 57 µM; nearly all actives have a fitted effect of over 65% in size
G9a inh: qHTS Assay for Inhibitors of Histone Lysine Methyltransferase G9a; G9a H3K9 monomethylation, AlphaScreen, 2 h; Potency, µM (series often up to 102 µM), actives largely listed as inhibitors; hit rate 8.8% among 350,000; Histone-lysine N-methyltransferase EHMT2 (Homo sapiens), Q96KQ7; AID 504332, 2011; note: nearly all actives have a fitted effect of over 75% in size
Target sequence (Q96KQ7 913-1193 limits assumed): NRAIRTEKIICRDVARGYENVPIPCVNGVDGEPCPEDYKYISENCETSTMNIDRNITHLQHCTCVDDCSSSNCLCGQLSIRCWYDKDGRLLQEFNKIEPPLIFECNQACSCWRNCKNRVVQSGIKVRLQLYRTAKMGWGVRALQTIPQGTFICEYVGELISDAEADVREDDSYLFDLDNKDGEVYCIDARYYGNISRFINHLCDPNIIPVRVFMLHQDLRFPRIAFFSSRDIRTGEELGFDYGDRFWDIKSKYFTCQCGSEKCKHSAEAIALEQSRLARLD
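AlphaScreen read-out: biotin-H3K9 peptide (500 nM) methylation by 20 nM enzyme with 20 uM SAM, 2 h at room temperature after 15 min compound preincubation; anti-monomethyl H3K9 antibody plus donor/acceptor beads, 10 min dark.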
TbPYK inh: qHTS of Trypanosoma Brucei Inhibitors: Confirmatory Assay for Cherry-picked Compounds. hit rate 67% among 890. Potency, µM (doses to about 76.9 µM), most hits filed as inhibitors. recombinant TbPYK, Kinase-Glo ATP luminescence. AID 720569, 2013. shares compounds with PLK1 PBD block; note: nearly all actives have a fitted effect of over 70% in size
TbPYK orthogonal: qHTS of Trypanosoma Brucei Inhibitors: Orthogonal Assay for Cherry-picked Compounds; recombinant TbPYK, ADP-Glo luminescence, 60 min; shares compounds with PLK1 PBD block; Potency, µM (top dose mostly 76.9 µM), actives largely listed as inhibitors; hit rate 62% among 890; note: nearly all actives have a fitted effect of over 75% in size
Each line names hits and unclear results; the compound was inactive in the other large screens (follow-up assays come after a bar, where shown). Rows were chosen to be rich in hits. Some 12% of all compounds tested hit in one or more screens of this group. Calls come from the whole dose curve; as a rule, active = well fitted curve in the direction sought with a large enough effect; inconclusive = small, poorly fitted or top-dose-only effect, or another doubt; inactive = no such curve, though single readings can be large; an effect the other way counts as inactive or inconclusive.

CN1C2CCC1CC(OC(=O)C1CCC(C(=O)OC3CC4CCC(C3)N4C)(c3ccccc3)c3ccccc31)C2 (configuration not stated)	none (no result: BAZ2B inh, JMJD2A Tudor, HP1b binding inh, PLK1 PBD block, G9a inh)
O=C(NC(Cc1ccccc1)C(=O)N1CCC2(CC1)OCCO2)C1CCCCC1 (configuration not stated)	BAZ2B inh inconclusive (no result: G9a inh)
OC(O)C(Cl)(Cl)Cl	none (no result: BAZ2B inh, JMJD2A Tudor, HP1b binding inh, PLK1 PBD block)
CCOC(=O)c1c(P(=O)(N2CCOCC2)N2CCOCC2)noc1N	none
Cc1cc(C=C2C(=O)N(C)C(=S)N(C)C2=O)c(C)n1-c1cccnc1	BAZ2B inh 45µM, PLK1 PBD block 2.1µM, G9a inh 8.9µM | TbPYK inh inconclusive | TbPYK orthogonal inconclusive
O=c1[nH]c(O)c(/C=C2\C=NN=C2c2ccccc2)c(=O)[nH]1	Sfp inh 50µM, PLK1 PBD block 3.5µM, G9a inh 50µM | TbPYK inh 11µM | TbPYK orthogonal 32µM
O=C1NC(=O)N(Cc2ccccc2)C(=O)/C1=C\c1ccco1	BAZ2B inh 40µM, JMJD2A Tudor inconclusive, HP1b binding inh inconclusive, PLK1 PBD block 2.1µM, G9a inh 35µM | TbPYK inh 32µM | TbPYK orthogonal inconclusive
COc1ccc(CN2C(=O)NC(=O)/C(=C/c3ccc(OC)c(OC)c3OC)C2=O)cc1	Sfp inh 40µM, PLK1 PBD block 8.4µM (no result: G9a inh) | TbPYK inh 28µM | TbPYK orthogonal inconclusive
CCOc1ccccc1N1C(=O)NC(=O)/C(=C/c2ccc3c4c(cccc24)CC3)C1=O	BAZ2B inh 50µM, Sfp inh 56µM, JMJD2A Tudor 79µM, PLK1 PBD block 6.7µM | TbPYK inh inconclusive | TbPYK orthogonal inconclusive
CN1C(=O)NC(=O)/C(=C/c2ccc([N+](=O)[O-])o2)C1=O	BAZ2B inh 50µM, Sfp inh 18µM, JMJD2A Tudor 22µM, HP1b binding inh 50µM, PLK1 PBD block 4.7µM (no result: G9a inh) | TbPYK inh 8.9µM | TbPYK orthogonal inconclusive
COc1ccc(OC)c(N2C(=O)NC(=O)/C(=C\c3ccc([N+](=O)[O-])s3)C2=O)c1	BAZ2B inh 28µM, Sfp inh 22µM, JMJD2A Tudor 28µM, HP1b binding inh 25µM, PLK1 PBD block 2.7µM, G9a inh 8.9µM | TbPYK inh 2.8µM | TbPYK orthogonal inconclusive
C[C@H]1CN(C2CCC(C#N)(c3ccc(F)cc3)CC2)CC[C@@]1(C(=O)O)c1ccccc1 (some centres not stated)	none (no result: BAZ2B inh, JMJD2A Tudor, HP1b binding inh, PLK1 PBD block)
COc1ccc(S(=O)(=O)Nc2ccccc2OC)cc1N=Nc1c(O)[nH]c(=S)[nH]c1=O	JMJD2A Tudor inconclusive, HP1b binding inh inconclusive (no result: BAZ2B inh, Sfp inh, G9a inh)
O=C1NC(=O)N(c2ccccc2)C(=O)/C1=C\c1ccc([N+](=O)[O-])s1	BAZ2B inh 35µM, Sfp inh 13µM, JMJD2A Tudor 22µM, HP1b binding inh 16µM, PLK1 PBD block 5.3µM, G9a inh 8.9µM | TbPYK inh 7.9µM | TbPYK orthogonal 13µM
CC(=O)Nc1ccc(NC(=O)Oc2ccccc2)cc1	G9a inh inconclusive
O=[N+]([O-])OC1CO[C@H]2C(O[N+](=O)[O-])COC12 (some centres not stated)	none (no result: BAZ2B inh, JMJD2A Tudor, HP1b binding inh, PLK1 PBD block)
CCN1CCN(Cc2ccc(C)cc2C)CC1	BAZ2B inh inconclusive, G9a inh 56.2µM
COc1cccc(C2SCC(=O)Nc3c2c(C)nn3-c2ccc(C)c(Cl)c2)c1OC (configuration not stated)	none (no result: Sfp inh, PLK1 PBD block)
CCc1ccc(-n2nc(C)c3c(C(=O)NCCc4ccc(OC)c(OC)c4)cc(C)nc32)cc1	none (no result: Sfp inh, PLK1 PBD block)
CCn1cc(C(=O)N[C@@H](C)C(=O)OC)c(=O)c2cc3c(cc21)OCO3	none
CCC[C@H](N[C@@H](CCC)[C@H](O)c1ccccc1)[C@H](O)c1ccccc1	none (no result: BAZ2B inh, Sfp inh, G9a inh)
CC(C)OC(=O)Nc1cccc(Cl)c1	none (no result: BAZ2B inh, JMJD2A Tudor, HP1b binding inh, PLK1 PBD block, G9a inh)
COc1ccc(N=Nc2c(O)[nH]c(=S)[nH]c2=O)cc1	G9a inh inconclusive
O=C(O)CCn1cc(C=C2C(=O)NC(=S)NC2=O)c(-c2cccc(Cl)c2)n1	BAZ2B inh inconclusive, Sfp inh 22µM, JMJD2A Tudor 50µM, PLK1 PBD block 4.7µM, G9a inh 2.5µM | TbPYK inh 7.1µM | TbPYK orthogonal inconclusive
COc1ccc(N2C(=O)/C(=C/c3ccc(C)o3)C(=O)NC2=S)c(OC)c1	BAZ2B inh 50µM, Sfp inh 40µM, JMJD2A Tudor 50µM, PLK1 PBD block 11µM | TbPYK inh 1.4µM | TbPYK orthogonal 13µM
CP(=O)(O)C1=CCNCC1	none (no result: BAZ2B inh, JMJD2A Tudor, HP1b binding inh, PLK1 PBD block)
CCOC(=O)C1CCN(C=C2C(=O)N(C)C(=S)N(C)C2=O)CC1	none
CCOP(=S)(OCC)SCn1c(=O)oc2cc(Cl)ccc21	Sfp inh 56µM (no result: BAZ2B inh, JMJD2A Tudor, HP1b binding inh, PLK1 PBD block, G9a inh)
Cc1cccnc1	none (no result: Sfp inh)
CC/C(=N\NC(N)=O)c1c(O)[nH]c(=O)[nH]c1=O	Sfp inh inconclusive, G9a inh inconclusive
CN1C(=O)NC(=O)/C(=C/c2ccc([N+](=O)[O-])s2)C1=O	BAZ2B inh 50µM, Sfp inh 11µM, JMJD2A Tudor inconclusive, HP1b binding inh inconclusive, PLK1 PBD block 2.7µM, G9a inh 7.1µM | TbPYK inh 5µM | TbPYK orthogonal 11µM
O=C(Oc1ccccc1)N1CCC[C@@]2(CCN(Cc3ccccc3)C2)C1	none (no result: BAZ2B inh, JMJD2A Tudor, HP1b binding inh, PLK1 PBD block)
CCN(CC)C(=O)c1ccc2c(c1)C1C=CCC1C(C(=O)O)N2 (configuration not stated)	BAZ2B inh 25µM, Sfp inh 11µM, JMJD2A Tudor 11µM, HP1b binding inh 28µM, PLK1 PBD block 7.5µM, G9a inh 1.6µM | TbPYK inh 4µM | TbPYK orthogonal inconclusive
COc1ccc2c(c1OC)C(=O)O[C@@H]2C1c2cc3c(cc2CCN1C)OCO3 (some centres not stated)	none (no result: BAZ2B inh, JMJD2A Tudor, HP1b binding inh, PLK1 PBD block, G9a inh)
CCOC(=O)c1ncn2c1[C@H]1CCCN1C(=O)c1cc(OC)ccc1-2	none (no result: BAZ2B inh, JMJD2A Tudor, HP1b binding inh, PLK1 PBD block, G9a inh)
